Data from PubChem BioAssay.
For part of these data: Potency and affinity values are given separately.

Columns and labels:
[1] = yeast 75Q aggregation reduction – 75Q-TubU reporter (AID 1593); conditions: Yeast 75Q polyglutamine aggregation reporter
[2] = restoration of touch response, mutant HTT neurons – whole organism, C. elegans mechanosensory neurons, N-terminal huntingtin (AID 1599); conditions: C. elegans polyQ-huntingtin mechanosensory neurons, stronger effect = higher value
[3] = blockers of cytochrome c efflux from mitochondria – biochemical, purified mitochondria (AID 1603); conditions: stronger effect = lower value;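 also: mouse liver mitochondria challenged with calcium chloride; signal normalized to the plate average as 100%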
[4] = polyglutamine aggregate formation blockers (AID 1604); conditions: polyglutamine-induced protein aggregation inhibition assay; stronger effect = higher value; tested at 2.5 µM
[5] = glutamate transport activators, MN-1 cells, MN-1 cell line (AID 1612); conditions: MN-1 motor neuron cells, stronger effect = higher value;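 also: tested at 1 µM final; 0% = mean of DMSO vehicle wells on each plate; positive means more glutamate uptake than control and negative means less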
[6] = 75Q-TubH aggregate inhibition, S. cerevisiae, yeast (AID 1616); conditions: S. cerevisiae 75Q-TubH polyglutamine aggregation suppression; stronger effect = higher value

N.N.O=C(O)C1(C(=O)O)CCC1.[Pt]
score [1]: 1.14
rescue above control [2]: 12.6
cytochrome c release ratio [3]: 0.66
inhibition of aggregation [4]: 37.7%
glutamate uptake change [5]: -9.42%
aggregation suppression score [6]: 1.13
